Data published in the supplement of paper PMC5499739.
The full ranking holds about 16,000 sequences; the median of “Z-score” is about -0.37, and the highest 2% start at about 3.2. This is one part of a sample in which the highest values are shown more often than they occur.

The sequences below were run on RBM10 RRM1-ZnF (GST-tagged construct) (assay: RNAcompete 7-mer binding Z-score; higher = stronger binding preference).
Method: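 RNAcompete: 20 pmol GST-tagged RBM10 RNA-binding constructs were incubated with a designed RNA pool of about 241,000 sequences up to 41 nt (1.5 nmol) on glutathione beads for 30 min at 4 °C and washed. Bound RNAs were identified by microarray hybridisation. Each RNA 7-mer is scored by a one-sided Z-score of its enrichment, computed over probes that contain the 7-mer within longer pool sequences.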

Sequence	RNAcompete 7-mer binding Z-score
GGUGGAG	4.02
GAGGAGA	1.69
AAGGGAU	3.65
CGAACGG	1.21
CUAGGAG	0.608
ACGUGGG	2.43
CUCAAAU	-0.698
GGAUGGC	2.58
UUUUCAU	-0.727
UGUUCUC	-0.746
AGCAUUC	-0.694
GGAUGGU	3.9
ACGGGGU	4.07
UGGGGAA	3.66
AAGGAAA	3.36
UUGCAGA	-0.171
ACCACCA	-0.503
AGGAAGU	1.06
UCGGUGA	0.452
GGUAGCG	1.67
GUUACGG	0.859
CAGGGAU	2.36
GAUGUUA	-0.116
GCGGUUG	1.42
CGUUCUA	-0.811

Sequence	RNAcompete 7-mer binding Z-score
GCGGGGA	3.67
AGAGUGG	2.81
AAGAGCG	0.836
GGUGGUC	2.06
AUAGGCA	0.686
CAGUGGG	2.24
AUGGGCG	2.86
CGAGGUA	1.57
AAACUAG	-0.327
GGGGAUU	2.75
CGGGUAU	1.59
GGGGGAG	3.22
CGUGAGG	1.35
UAUGGCG	0.537
GAGGGCA	2.12
AUGGGGC	2.81
GUGGUGC	1.76
AGAGCGG	1.43
UUCCCGC	-0.759
ACAUCCC	-0.587
AACCGGC	-0.6
CCCGCUC	-0.552
AGUGUCC	-0.604
UGGGUCU	1.12
AGAAGGC	0.699

Sequence	RNAcompete 7-mer binding Z-score
AAAGGGG	4.5
GAAGGUG	4.59
UCGGGUU	1.12
UGAACAC	-0.347
CCCGAGG	0.384
UUGCCGC	-0.662
AAGGGCA	2.78
GGGGGGU	3.81
CCUAAGG	-0.344
CCGGGUG	1.47
UCAACAC	-0.461
AGGGUUU	2.56
ACUUAUG	-0.655
UAAGGCG	1.03
UUGGGUC	1.04
AUGGAGG	4.22
GAAGGGA	4.52
CGACCUG	-0.571
GGCGCAU	0.183
AAUGGAG	3.43
GGAGGAU	2.46
AAAGGGC	2.62
UGAGGGA	4.02
CAAAACG	-0.119
CAUUCUU	-0.789

Sequence	RNAcompete 7-mer binding Z-score
CGACGGG	1.62
GUAUGGA	2.12
UAUAGGC	0.196
CGGUGGA	2.43
AGAGUGA	0.81
UGGGUAC	2.69
AGCGGGA	3.31
CCUCAUC	-0.737
GGGGGAA	3.15
UCGGUGU	0.524
CAAUUAA	-0.633
AGCCUUU	-1
UAGAAGG	3.12
GUGGGUU	3.11
AGGGUAC	2.1
CUGGGCC	-0.0285
GUAUGGG	4.25
GUGGUGG	3.9
GAGCAUU	-0.353
AGGGGGU	3.09
UUCUUAG	-0.698
GGGGCGU	2.64
GGCGGGU	2.9
GGGGGUG	4.02
UGGGUAA	2.97

Sequence	RNAcompete 7-mer binding Z-score
UGAAGCG	0.608
AGAUGGU	1.71
AGGGGGC	1.83
GUGACGG	2.02
AUGGAGU	2.63
CGUGGUG	1.52
AACGGGU	3.03
AAUUUCG	-0.607
AUGGAUA	2.89
AGCUCUA	-0.629
UACGUGU	-0.318
CGUAGAG	0.381
CAGUGGA	1.38
UGGGUGU	3.53
GGACGGC	1.19
CAGAAGG	1.57
CUACAAC	-0.668
AAGGGUA	4.59
AAAUGGG	4.08
GAUCCUC	-0.883
CGGAUGG	2.38
UAUAGGG	2.69
GCAAGGG	3.46
UACCAAC	-0.668
GGUUACA	1.26

Sequence	RNAcompete 7-mer binding Z-score
UGUAGGA	1.7
UUGUUUG	0.0138
UGGUGAA	1.71
GGGAGGC	2.92
GGGCUAU	0.849
UGGUACG	1.43
UGAUGGU	1.87
GGGCUCA	0.485
GGAUGUU	0.959
GCGGGGC	2.47
GGGCGAC	1.81
AGGGGUG	3.85
GUCGGAA	0.8
GUAGGAC	1.4
UGGGUAG	3.5
CAGAGGU	1.25
AGAGGGA	2.09
ACGAGGU	0.959
UAACUGA	-0.295
AAGGGAC	3.18
AAGGAGA	3.37
GGGAGGU	3.68
ACAUUGG	0.553
CUAUCGG	-0.5
GGAAAAA	1.86

Sequence	RNAcompete 7-mer binding Z-score
AUACGAA	-0.194
CAGCGUC	-0.623
GCCAGCG	-0.0544
GCCAGAG	0.00729
UGUACAC	-0.24
GGUGGAU	2.75
GGGUUAG	4.38
CGUUGAG	-0.0512
GCAUUCG	-0.444
AAUGGGG	4.2
CACGGGA	1.5
UUCCGGC	-0.649
GGGGCGG	2.7
ACCAGCC	-0.672
UGGAUGC	1.17
CGAGGGC	1.06
CUGGGAU	1.11
GGGAUGA	4.17
GAGGGGG	2.9
AGUCAGU	0.0105
AGGGGCA	2.47
UGGGCUG	1.83
GCCGCGA	-0.422
AGGUAAA	1.82
UGAGGUA	1.97

Sequence	RNAcompete 7-mer binding Z-score
AAUGGGC	2.5
AAACGGU	1.16
GGGCAGG	3.39
GGGGUUA	3.21
GGGAGGA	3.47
AACGACU	-0.457
CGGAGCG	1.23
GUGGGGU	4.71
CUAAUUG	-0.617
AAGGAUG	4.14
AGGGUCG	1.41
GGACAGG	3.3
AGGAUUG	1.5
CCCCCAU	-0.448
GGGUGAA	3.87
AACGGGA	3.45
CUGUCGG	-0.305
AGGGUGC	2.6
ACUACUA	-0.402
GGGGGCU	2.22
ACGUCAU	-0.513
GGGUGCA	2.74
CAGGGAA	2.96
GUCGUAG	0.056
GCAUACU	-0.694

Sequence	RNAcompete 7-mer binding Z-score
CGGGGAU	2.5
ACUGGGU	2.06
AGUAGGA	2.8
GGGGAAC	2.42
UAGUAGU	-0.035
CGGGGGA	3.17
GUUCGGC	-0.0869
AAGGUGC	2.39
CCGGGUA	0.625
AGGAGGU	2.47
AAAUGGU	2.86
CCUUACG	-0.818
CGGGUGU	2.14
UAUCGAU	-0.513
CCGGGGA	1.27
GCGGGUG	3.17
CCCACUG	-0.483
UCGAAGC	-0.36
GGGAAUU	2.4
AGUGGGC	2.67
CGCUAUC	-0.668
UUGGGGG	3.56
GAACCAG	-0.0934
GUGGGCA	3.06
CCAGUCC	-0.789

Sequence	RNAcompete 7-mer binding Z-score
ACGCUCU	-0.688
CACGUGG	0.566
GCGGGGG	3.94
UGUGGGC	2.06
AGAACGG	1.53
AUUAAGG	1.2
ACAGGGG	3.33
CAGGAGA	1.93
AUGGAAG	3.6
UGGAUGG	4.14
UAGCGAG	0.826
UUACAAA	-0.305
CGGGGGU	3.46
AGAGCGC	-0.568
AUGUGGU	1.52
AAGGGCU	1.62
GAGAAGA	1.22
ACCCGGU	-0.415
UGUUUAG	-0.0155
GGGAACG	3.67
ACUAGUG	0.0983
GCUCAAG	-0.386
CGGAUGA	1.15
GAGCGGU	1.72
UGAAUAG	0.387

Sequence	RNAcompete 7-mer binding Z-score
UGACUCC	-0.652
GUAAGGG	3.85
AGGAGAU	1.41
GCAGGCA	0.495
AGGGAUG	4.59
GAGUGGC	1.53
GAAGGAG	4.72
GGUAGCC	0.784
CUGGGAA	1.47
GGGUGAC	3.04
AGCUGGA	0.8
UUUGCGU	-0.642
AUGAGGG	3.84
GAUAUGG	3.3
AAGGUUU	2.51
GGAUGGA	4.23
CGGUAGG	1.82
AGGAUGC	1.03
CGGGGUG	3.76
CGUCUGC	-0.759
CCACUCU	-0.711
CAGGGCG	2.02
AUGACGC	-0.383
GAGGGUG	3.75
GUAGUCA	0.157

Sequence	RNAcompete 7-mer binding Z-score
UGGAUAA	1.15
UAGGUCC	-0.165
AGGAGUG	2.91
AGGGGAC	2.18
GAGAAUC	0.0593
CGGGUGG	3.64
CCUCUUA	-0.85
CAAAAGG	0.888
CCAAUCU	-0.802
UUGAACG	-0.139
AAACCAA	-0.548
GCCGUUA	-0.607
GUCCGAC	-0.662
GAGAAGG	4.53
ACCGUUC	-0.948
GAACGGG	4.25
AUGGUGC	1.03
ACGGGGC	2.26
GCGCAAA	-0.181
CGGAUGU	1.04
AUGCAAG	0.472
UUACUAC	-0.707
CAGCGCG	-0.324
GGCUCAU	-0.318
AGAGCUG	0.163

Sequence	RNAcompete 7-mer binding Z-score
GGCCUAU	-0.565
UGGGGGU	3.87
GCGGUUA	1.32
GCAGGGG	3.32
GGUGAGG	4.5
GUCUUUA	-0.652
UCGGGGC	1.65
GAAAGGU	4.51
ACAGGCC	-0.0512
AUAGGUG	2.64
CGGCGGA	0.862
GGAUGUG	3.43
ACACUUG	-0.535
GUGGGUA	3.53
GACUCUA	-0.642
ACGGGUG	3.39
AGGUGUU	0.988
GGAGUGA	2.38
AUGUGGC	0.586
CUGGAGA	0.501
GUAAGGC	1.67
CUCACUU	-0.925
UUGGGUG	3.83
UAGGGAA	3.15
CAUAAGG	0.335

Sequence	RNAcompete 7-mer binding Z-score
CGCGCCA	-0.337
CUGCGGA	0.199
UCGGGUG	2.34
GGGAGUA	2.53
GGGGCAG	3.4
GAGGUGC	1.81
GGGGGGG	3.4
UUUGGGU	2.47
GCUGGGG	2.64
AUUUAUC	-0.691
ACUCUUU	-0.844
CACCUUG	-0.516
CAGCAAC	-0.539
CACCCUC	-0.578
AUACAGU	-0.00571
AUGGAAC	1.99
UAAAUAG	-0.0674
CGGGAAG	2.18
UAUACUC	-0.769
CCCUUCA	-0.776
GCGGGUA	2.88
GGGAAGU	3
CGUUUGG	0.296
GCUAUGC	-0.269
AAUGGUU	2.44

Sequence	RNAcompete 7-mer binding Z-score
GAGGGAA	3.42
AAUCUAA	-0.617
UGGGUGG	4.14
GGUAUGU	1.56
AUCUUAU	-0.863
CAUCUCA	-0.798
AUAUUAU	-0.402
AGGGGAA	3.57
UACAGGU	0.881
GAUCAGA	0.316
CUGGGGC	0.901
GAGGGUC	1.44
UCCAACU	-0.85
ACGGGUA	2.05
GAUUGGC	0.953
AGGAAUA	0.881
AACGGGG	3.45
